Screening data: PubChem BioAssay, several laboratories
NR1D1 modulator = modulators of Rev-erb alpha DNA binding, primary screen, biochemical, FITC-DNA, fluorescence polarization, uHTS; Rev-erbα–FITC-DNA binding, 90 min; activity, % at 10 µM; hit rate 0.79% among 370,000; AID 1259318, 2017;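 active = activity above about 14%, limit read from the data; passing the limit was not always enough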;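 also: 0% = DMSO wells with 35 nM protein and 100% = DMSO wells with 750 nM protein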
DAX1 inh-1 = DAX1 (NR0B1) inhibitors, primary screen, cell-based, HEK293, Gal4-DAX1, luciferase luminescence. Nuclear receptor subfamily 0 group B member 1 (Homo sapiens), P51843. HEK293 Gal4-DAX1 luciferase reporter. inhibition, % at 6.75 µM. hit rate 0.99% among 340,000. AID 504766, 2011;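 active = inhibition above the mean over all tested compounds plus 3 SD, cut at about 4.2% in these data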;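 also: 0% = DAX1-transfected cells with DMSO and 100% = empty-vector control cells with DMSO; inhibition shows as a rise in luminescence from relieved DAX1 repression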
Target sequence (P51843 207-470 limits assumed): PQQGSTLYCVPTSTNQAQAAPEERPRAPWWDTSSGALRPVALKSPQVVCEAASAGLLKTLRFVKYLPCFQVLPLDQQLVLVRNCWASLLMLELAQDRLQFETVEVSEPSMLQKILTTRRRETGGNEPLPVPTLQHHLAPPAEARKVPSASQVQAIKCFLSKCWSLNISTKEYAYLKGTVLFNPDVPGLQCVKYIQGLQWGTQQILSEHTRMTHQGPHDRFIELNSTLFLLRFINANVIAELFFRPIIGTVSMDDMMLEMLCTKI
hcDAF-12 act = H. contortus DAF-12 nuclear receptor activators, primary screen, cell-based, luminescence, HEK293, lit1-tk-luc reporter; hit rate 1.4% among 370,000; AID 652067, 2013; activation, % at 6.8 µM; HEK293 hcDAF-12 lit1-tk-luc reporter; 0% DMSO, 100% Δ7-dafachronic acid;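 active = activation above the mean of all tested compounds plus 3 SD, cut at about 5.5% in these data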;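 also: 100% = response to 3 µM Δ7-dafachronic acid high control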
DAX1 inh-2 = DAX1 (NR0B1) inhibitors on StAR promoter, primary screen, cell-based, luminescence, SF-1 (NR5A1), full-length DAX-1; hit rate 1.1% among 370,000; HEK293T StAR-luciferase reporter, SF-1/DAX-1 repression relief; inhibition, % at 6.8 µM; AID 652010, 2013;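 active = inhibition above the mean over all tested compounds plus 3 SD, cut at about 3.6% in these data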;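 also: 0% = DAX-1 cells with DMSO and 100% = cells lacking DAX-1 with DMSO; higher inhibition means more luminescence from relief of DAX-1 repression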
hgDAF-12 ag = H. glycines DAF-12 receptor agonists, primary screen, cell-based, luminescence, HEK293, GAL4 fusion, UAS-luciferase; hit rate 1.8% among 370,000; AID 687014, 2013; HEK293 GAL4-hgDAF12 UAS-luciferase reporter, agonist luminescence; normalized to butyrate control; activation, % at 6.8 µM;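 active = activation above a cutoff set at the mean of all screened compounds plus 3 SD, cut at about 10% in these data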;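 also: 0% = DMSO wells and 100% = sodium butyrate wells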
ssDAF-12 act = S. stercoralis DAF-12 nuclear receptor activators, primary screen, cell-based, luminescence, HEK293, GRIP1 co-expression, lit1-tk-luc | HEK293 ssDAF-12/GRIP1 lit1-tk-luc reporter; % of 3 µM dafachronic acid response | activation, % at 6.8 µM | hit rate 1% among 370,000;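 active = activation above the mean over all tested compounds plus 3 SD, cut at about 0.9% in these data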;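 also: 0% = DMSO-only wells and 100% = 3 µM delta7-dafachronic acid wells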
The depositor's hits bear a star; . = no result shown. Sampled rows, rich in hits. Any-hit rate of the full collection: about 4.8%.

SMILES	NR1D1 modulator	DAX1 inh-1	hcDAF-12 act	DAX1 inh-2	hgDAF-12 ag	ssDAF-12 act
CCCCN1CCN(C2=Nc3ccccc3Sc3ccccc32)CC1	-0.2	.	-2.3	0.4	1.9	-1.4
O=C(OC12CCCN(C1)/C(=C/c1cccc(Cl)c1)C2)c1cccc(F)c1 (stereo not given)	3.3	.	-2.5	0.3	-1.5	-1.4
Cc1csc(NC(=O)c2sccc2C)n1	0.6	2.7	5.1	2.2	12.5*	0.3
Cn1c(=O)oc2cc(S(=O)(=O)N3CCN(C(=O)C4CCCO4)CC3)ccc21 (stereo not given)	-1.1	.	0.1	-0.8	-2.2	-0.9
COc1cc(/C=C/C(=O)OCC(=O)NC(=O)NC(C)(C)C)ccc1O	-10.0	4.5*	0.0	-0.5	-0.3	-1.3
O=C(/C=C/c1ccc(Cl)cc1Cl)N1CCc2ccccc21	-7.6	-0.1	4.8	1.7	13.1*	-0.3
Cc1ccccc1NC(=O)c1cnn(-c2ccccc2)c1C	5.4	3.6	1.2	0.6	12.2*	0.6
O=C(NCc1cccnc1)c1nn2cccnc2c1Cl	0.0	5.0*	1.1	0.9	1.1	-1.4
CCCCOc1ccc2c(c1)C(=O)c1cc(O)ccc1-2	7.9	1.3	1.4	1.6	10.8*	-0.7
Cc1ccc(NC(=S)c2nc3ccccc3s2)cc1	-1.7	2.3	2.0	-0.9	-1.2	-0.8
Cc1ccc(NC(=O)c2ccc(OCc3c(C)noc3C)cc2)c(C)c1	0.4	-0.6	-2.8	-2.8	-1.5	-1.3
N/C(=N\OC(=O)CSc1ccccc1)c1ccncc1	3.7	1.6	5.7*	3.6	7.8	-0.2
CCOc1ccccc1/C=N/NC(=O)c1cc(C(C)C)[nH]n1	-3.6	-0.3	3.6	-0.3	-1.9	-0.4
CCC(=O)N1CCc2cc(Br)c(S(=O)(=O)NC3CCN(Cc4ccccc4)CC3)cc21	-0.1	.	-2.4	0.4	1.2	-1.0
COC(=O)CC(=O)CC(NS(=O)(=O)c1ccc(C)cc1)c1ccccc1 (stereo not given)	-3.8	.	-1.5	0.0	1.0	-1.2
O=S1(=O)N[C@H](Cc2ccccc2)COc2cc(N3CCCC3)ccc21	0.7	.	-1.8	0.7	-0.7	-0.5
O=C(NCCCCCCOC1=NS(=O)(=O)c2ccccc21)C(=O)Nc1ccccc1	2.8	-0.2	-0.8	0.5	11.0*	-1.5
COc1cc(C=C2C(=O)c3ccccc3C2=O)cc(OC)c1	10.1	4.7*	4.0	-0.3	3.6	-0.4
Cn1cccc1C(=O)NC(=O)CSc1nc2ccccc2s1	0.8	-0.5	4.5	1.4	4.4	1.0*
COC(=O)c1ccc2nc(-c3ccco3)c(Cc3ccsc3)n2c1	0.3	.	2.3	-0.7	1.1	-0.7
CSc1ccc(/C=C/C(=O)c2c(O)cc(C)oc2=O)cc1	3.2	6.6*	4.1	1.2	7.4	-0.2
CCc1cc(CNC(=O)CCc2nnc(CCCc3ccccc3)o2)on1	-0.3	3.4	2.8	1.1	13.0*	-0.6
CCOc1ccccc1C(=O)Nc1ccccc1-c1ccccc1	-0.6	0.5	5.7*	0.1	-1.1	-1.2
COc1ccc(Oc2c(-c3cccs3)cnn(-c3ccc(C)cc3)c2=O)cc1	5.5	.	-2.5	.	-2.5	-0.9
Cc1ccc(S(=O)(=O)NC(=O)c2cc(C)n(-c3ccccc3)c2C)cc1	-1.6	0.3	0.4	1.0	-3.0	-1.1
CCOC(=O)CCCCCC(=O)Nc1ccc2c(c1)C(=O)N([C@H](C)CO)C[C@@H](C)[C@@H](CN(C)S(=O)(=O)c1ccc(C)cc1)OCCCC[C@H](C)O2	1.4	.	-0.1	-1.0	-0.7	-0.7
